# Screening results as filed in PubChem.
# Peg3 promoter: Peg3 promoter activity inhibition. HeLa PEG-Prom luciferase reporter, luminescence, overnight. inhibition, % at 20 µM. hit rate 1.7% among 360,000;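 active = inhibition of at least 50% at 20 µM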
# HIF-2a block: inhibitors of HIF-2a | 786-0 RCC cells HIF-2a reporter, luciferase luminescence, overnight | inhibition, % at 18.8 µM | hit rate 0.72% among 360,000 | AID 624352;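 active = inhibition of the luminescence signal of 40% or more relative to plate controls, in a single-dose primary screen at 18.75 µM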
# C8 TRAIL sens: caspase-8 TRAIL sensitization; inhibition (viability loss, TRAIL sensitization), % at 10 µM; NB7+C8 cells + TRAIL, ATPlite viability luminescence; hit rate 1% among 360,000; AID 624354;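 active = compounds causing at least 50% loss of cell viability in the single-dose screen, relative to plate controls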
# PPC-1+TRAIL kill: kills PPC-1 cancer cells in the presence of TRAIL; PPC-1 cells + TRAIL, ATPLite viability luminescence; cell killing (% activity), % at 4 µM or 5 µM; hit rate 0.41% among 220,000; AID 1443;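 active = cell killing above 50% in the first pass at 4 µM, then a duplicate retest at 5 µM averaging 50% or more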;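 also: plate controls were cells with TRAIL plus DMSO for no effect and medium-only wells lacking cells for full effect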
# CF NFkB inh: inhibitors of cystic fibrosis induced NF-kB; inhibition, % at 5 µM; AID 588850; hit rate 0.86% among 360,000; KKLEB NF-kB-GFP reporter, PAF-induced, GFP fluorescence overnight;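 active = at least 50% inhibition at 5 µM, scaled per plate between neutral and stimulator controls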;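 also: PAF is a Pseudomonas aeruginosa culture filtrate used as stimulus; plate controls were PAF-stimulated DMSO wells for no effect and unstimulated DMSO wells for full effect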
# KKLEB cytotox: CF airway cell cytotoxicity counter-screen; KKLEB CF airway cells viability, ATPlite luminescence, overnight; stronger effect = lower value; cells stimulated with P. aeruginosa culture filtrate; activity change (cytotoxicity), % at 5 µM; hit rate 0.36% among 360,000; AID 602141;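 active = corrected activity change at or below -50% at 5 µM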
# * hit, by the source's call; x = no result shown. Only some compounds are listed: those with a hit (about 3.1% of all), similar ones and a draw of the others.
SMILES,Peg3 promoter,HIF-2a block,C8 TRAIL sens,PPC-1+TRAIL kill,CF NFkB inh,KKLEB cytotox
Cc1ccccc1OCCNc1cc(N2CC(C)NC(C)C2)ccc1[N+](=O)[O-] (stereo not drawn),80.5*,-15.9,17.0,1.1,16.5,-2.3
N#Cc1nc(-c2ccc(OCc3ccc(Cl)cc3)cc2)oc1N1CCOCC1,56.0*,-47.6,14.7,26.2,-5.1,-7.3
CCCCN(CC)CCCNC(=O)C1c2ccccc2C(=O)N(C)C1c1cn(C)c2ccccc12 (stereo not drawn),4.8,16.7,61.4*,-8.4,-9.7,1.1
O=C(Nc1c[nH]c(=O)[nH]c1=O)c1cc([N+](=O)[O-])cc([N+](=O)[O-])c1,-4.4,10.4,-2.9,x,3.1,-0.9
CC1CC(C)(C)Nc2ccc(N=O)cc21 (stereo not drawn),83.5*,12.2,1.6,12.3,70.6*,-19.5
CC(C)C(N)c1csc(NC(=O)Nc2ccccc2C(C)(C)C)n1 (stereo not drawn),9.2,1.7,-18.1,x,24.6,-24.4
O=C(Nc1cccc(C(=O)NC2CC2)c1)c1ccccc1,-21.4,-47.5,-9.2,x,-13.3,15.1
CCCOc1ccc(C2=CSC3=NCCN23)cc1[N+](=O)[O-],-8.6,-0.8,1.2,x,-11.5,5.8
CCOC(=O)C1CCN(C(=O)C2c3ccccc3C(=O)N(C)C2c2ccc(OC)cc2)CC1 (stereo not drawn),13.9,5.6,53.7*,27.2,10.5,-14.9
Cc1ccc(C(C)C)c(OCc2ccc(C(=O)N/N=C/c3cccc(O)c3O)cc2)c1,13.5,71.0*,40.0,48.2,25.2,0.6
N#C/C(=N\Nc1ccc(Cl)cc1)C(N)=S,-30.7,-160.8,15.7,7.6,60.8*,-39.1
CCN(CC)S(=O)(=O)c1cc(C(=O)OCC(=O)Nc2ccc(-c3nc4ccc(C)cc4s3)cc2)ccc1F,-153.2,-70.9,74.2*,28.5,-18.6,-12.9
COc1ccc(C(=O)c2sc(Nc3ccccc3)nc2N)cc1,-137.3,-288.8,15.4,x,34.6,2.6
O=C(Nc1ccc([N+](=O)[O-])cc1)Nc1nc(-c2ccc(Cl)s2)cs1,68.6*,13.2,39.6,67.4*,48.3,-47.0
CCOc1cc(N2CCOCC2)c(OCC)cc1NC(=O)c1ccc(OCc2c(C)noc2C)c(OC)c1,50.5*,7.3,-5.0,-4.1,-17.8,15.2
Cc1nc2ccc3nc(NC(=O)c4ccc5c(c4)OCCO5)sc3c2s1,-26.7,-82.5,-2.0,-5.0,-1.1,1.6
CCCC[C@@H](CNC)NC[C@H](Cc1ccc(O)cc1)NCCc1ccc(OCC)cc1,96.6*,-1.9,15.5,x,12.4,-11.8
Cc1cc(N)nc(=O)n1C1CC(O)C(CO)O1 (stereo not drawn),-10.8,-0.7,-18.9,x,1.1,0.9
CC[C@@H](C(=O)[C@@H](C)[C@@H](O)[C@H](C)CCc1ccc(C)c(O)c1C(=O)O)[C@H]1O[C@](CC)([C@H]2CC[C@](O)(CC)[C@H](C)O2)C[C@@H]1C,94.0*,-47.9,42.1,x,76.3*,-50.9*
CCOC(=O)c1ccc2c(c1)nc(-c1ccccn1)n2CC,-220.6,-218.4,56.4*,x,-6.4,-14.8
O=C(O)CC(c1ccc(C(F)(F)F)cc1)N1Cc2ccccc2C1=O (stereo not drawn),5.6,11.7,-25.4,x,1.1,12.0
CCN(CC)CCn1c(=N)n(CC(O)COc2cccc(C)c2)c2ccccc21 (stereo not drawn),58.2*,18.1,5.8,29.5,-1.5,-18.5
Nc1c(-c2ccccc2)cnn1-c1ccccc1,-275.2,-221.9,54.0*,x,-3.4,1.7
Cc1cc(C)nc(NC(=O)c2ccc3c(c2)OCO3)c1,x,x,x,17.8,x,x
O=C1/C(=C\c2ccc(O)c(O)c2)SC(=S)N1Cc1ccccc1,23.1,-142.2,46.0,x,-33.7,-3.4
SMILES,Peg3 promoter,HIF-2a block,C8 TRAIL sens,PPC-1+TRAIL kill,CF NFkB inh,KKLEB cytotox
O=C(OCCNc1nc(-c2ccccc2)nc2ccccc12)c1cccnc1,21.1,11.4,21.5,-1.1,-7.3,-6.1
CCCCNC(=S)N(CCN(C)C)Cc1cc2cc3c(cc2[nH]c1=O)OCCO3,5.1,13.4,-13.7,x,2.1,-3.4
CCCCC1(Cc2cccc([N+](=O)[O-])c2)C(=O)N(c2ccccc2)N(c2ccccc2)C1=O,52.4*,17.5,20.7,9.6,-0.7,-1.9
Cc1ccc(NC(=O)c2ccccc2)cc1,-307.4,-225.1,20.0,-1.9,11.9,-16.7
C=CCNC(=O)c1ccsc1N,x,7.8,2.1,x,x,x
Cc1cccc(N2CCN(C(=O)CN3C(=O)NC4(CCCCCC4)C3=O)CC2)c1C,-9.5,-11.6,17.4,x,8.8,-0.7
CC(C)C[C@H](NC(=O)c1[nH]cnc1C(=O)N[C@H](C)c1ccccc1)C(=O)OC(C)(C)C,27.3,14.7,36.0,11.6,25.5,-25.3
CC1=C(C(=O)N(C)C)CC(CC(=O)NCCN2CCOCC2)C(=O)N1CCCN1CCCC1=O (stereo not drawn),-5.5,1.8,54.8*,x,-15.4,22.4
CC1(C)CC(=O)C(CSC(=O)c2ccccc2)C(=O)C1,-6.2,13.0,-6.4,x,27.1,1.5
CCCOCCOC(=O)c1[nH]c2c(c1C)C(=O)CC(c1cc(OC)ccc1OC)C2 (stereo not drawn),-20.2,-2.4,30.1,11.4,54.0*,-15.6
COc1ccc(-n2nc3c(N4CCC(C(=O)NCC(C)c5ccccc5)CC4)nnc(C)c3c2C)cc1 (stereo not drawn),74.6*,11.3,14.8,x,12.7,-4.5
COc1cc(C(=O)Nc2nc(-c3ccc(Cl)cc3)c(C)s2)ccc1OCC(=O)Nc1ccc(F)cc1,34.8,-3.1,25.7,15.1,47.5,-58.4*
CCN(CC(=O)Nc1ccccc1C(F)(F)F)CC(=O)c1[nH]c(C)c(C(C)=O)c1C,15.0,7.1,12.0,x,13.7,-8.5
CCCCCCCC/C=C\CCCCCCCC(=O)NCCc1ccc(O)c(O)c1,-12.7,17.8,45.8,x,58.6*,5.9
C#CCOCCOCCOCCNc1nc(N2CCN(C(=O)CCCCCCCCCCNC(=O)Cn3cc(CCCCCN)nn3)CC2)nc(N2CCN(C(=O)CCCCCCCCCCNC(=O)[C@H]([C@@H](C)CC)n3cc(CCCCCN)nn3)CC2)n1,95.5*,-3.4,75.3*,x,-20.6,-4.3
C[C@@H]1C[C@H]2[C@@H]3C[C@H](F)C4=CC(=O)C=C[C@]4(C)[C@@]3(Cl)[C@@H](O)C[C@]2(C)[C@H]1C(=O)COC(=O)C(C)(C)C,5.9,21.6,8.2,x,69.0*,4.0
CC1CCc2nc(N)c(C#N)c(-c3ccncc3)c2C1 (stereo not drawn),16.8,20.2,8.0,15.1,-9.3,-10.3
O=C(NCCCN1CCOCC1)c1cc(-c2ccc(Cl)c(Cl)c2)on1,-29.0,-50.4,4.7,x,25.0,-8.4
COc1ccc(Cl)cc1NC(=O)CN1CCC(n2nnc3cc(C)ccc32)CC1,85.9*,1.6,10.5,13.2,21.0,-17.8
C=CCOC(=O)C1=C(C)N(C)C(=O)NC1c1cc2c(cc1Br)OCO2 (stereo not drawn),66.8*,24.2,-11.4,-9.8,-4.3,3.2
